Records with an inconclusive call do not appear. Calls of active or inactive are those of the source. Rule for the calls, unless noted: active = hit-call score of the fitted dose curve at least 0.9, where 1 is the maximum; inconclusive = response in the unintended direction; inactive = score below 0.9.
How the values were obtained:
[1] = STM_H9_OrnithineISnorm_perc: Stemina devTOX quickPredict H9 human embryonic stem cell (hESC)-based Assay for Ornithine (ORN) Metabolite Biomarker, Normalized (AID 2283712; active = hit-call score of the fitted dose curve at least 0.9, where 1 is the maximum; inactive = score below 0.9;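 note: ornithine released into spent medium during last day measured by mass spectrometry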)
How it was run: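 UPLC-HRMS readout: endogenous ornithine EIC area / 13C-ORN internal standard, then % of 0.1% DMSO median. H9 hESCs (pluripotent), 72h exposure, re-dosed with fresh media q24h; last 24-h spent media, deproteinized in 40% acetonitrile.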

[2] = STM_H9_CystineISnorm_perc: Stemina devTOX quickPredict H9 human embryonic stem cell (hESC)-based Assay for Cystine (CYSS) Metabolite Biomarker, Normalized (AID 2283713; active = hit-call score of the fitted dose curve at least 0.9, where 1 is the maximum; inactive = score below 0.9)
How it was run: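 UPLC-HRMS read-out: endogenous cystine peak area in spent medium, normalized to isotope-labeled internal standard and to median of 0.1% DMSO controls. Pluripotent H9 cells, 72h exposure, daily medium/compound replenishment; medium from last 24h sampled.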

[3] = read-out: sulfotransferase (SULT2A), SULT2A1 (gene 6822); assay: CLD_SULT2A_24hr: CellzDirect (CLD) Gene Expression Assay for sulfotransferase (SULT2A) at 24 hours (AID 2283694)
How it was run: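 mRNA is measured by qNPA: probe hybridisation, S1 nuclease digestion, chemiluminescence, in lysates from human primary hepatocytes harvested 24 h after daily dosing. Vehicle was 0.2% DMSO. Phase-contrast microscopy flagged cytotoxicity (yes/no).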

[4] = read-out: ABC Transporter (ABCB1), ABCB1 (gene 5243); assay: CLD_ABCB1_48hr: CellzDirect (CLD) Gene Expression Assay for ABC Transporter (ABCB1) at 48 hours (AID 2283695)
How it was run: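 ABCB1 mRNA was measured by quantitative nuclease protection assay (chemiluminescence) 48 h after dosing. Human hepatocyte cultures from two separate donors received fresh dosing solutions daily for two days, with 0.2% DMSO as vehicle. Positive-direction fit against DMSO.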

[5] = read-out: glucuronosyltransferase (UGT1A1), UGT1A1 (gene 54658); assay: CLD_UGT1A1_24hr: CellzDirect (CLD) Gene Expression Assay for glucuronosyltransferase (UGT1A1) at 24 hours (AID 2283696)
How it was run: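 UGT1A1 transcript induction was measured by quantitative nuclease protection assay (chemiluminescence) in human hepatocyte cultures 24 h after daily fresh dosing, with 0.2% DMSO as vehicle and baseline.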

[6] = read-out: Cytochrome P450 3A4 (Homo sapiens) (UniProt P08684); assay: CLD_CYP3A4_48hr: CellzDirect (CLD) Gene Expression Assay for xenobiotic metabolism (CYP3A4) at 48 hours (AID 2283698)
How it was run: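 CYP3A4 induction read by qNPA chemiluminescence after 48 h, with fresh dosing solutions on consecutive days, in cultured human hepatocytes (two donors). Vehicle 0.2% DMSO as baseline; microscopy-based cytotoxicity annotated yes/no alongside data.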

[7] = read-out: Cytochrome P450 2B6 (Homo sapiens) (UniProt P20813); assay: CLD_CYP2B6_48hr: CellzDirect (CLD) Gene Expression Assay for xenobiotic metabolism (CYP2B6) at 48 hours (AID 2283699);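 note: actives raise transcript level above DMSO so potency reflects induction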
How it was run: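 CYP2B6 transcript induction, read by quantitative nuclease protection (S1 digestion, chemiluminescent detection) 48 h after dosing, is fitted upward against 0.2% DMSO. Cultured human liver primary cells, two donor preparations, received fresh chemical daily over multiple concentrations.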

[8] = read-out: Cytochrome P450 2C9 (Homo sapiens) (UniProt P11712); assay: CLD_CYP2C9_48hr: CellzDirect (CLD) Gene Expression Assay for xenobiotic metabolism (CYP2C9) at 48 hours (AID 2283701; active = hit-call score of the fitted dose curve at least 0.9, where 1 is the maximum; inactive = score below 0.9)
How it was run: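 mRNA level measured by quantitative nuclease protection (S1 digestion, chemiluminescent detection) in lysates of human primary hepatocytes exposed 48 h with daily re-dosing. Induction fitted positively versus 0.2% DMSO; morphology-based cytotoxicity flagged yes/no.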

[9] = read-out: xenobiotic metabolism (CYP1A2), CYP1A2 (gene 1544); assay: CLD_CYP1A2_48hr: CellzDirect (CLD) Gene Expression Assay for xenobiotic metabolism (CYP1A2) at 48 hours (AID 2283703)
How it was run: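 Cytotoxicity was flagged yes/no from morphology, while CYP1A2 transcript induction was detected by qNPA chemiluminescence after a 48-hour exposure. Human primary hepatocyte cultures from separate donors received fresh dosing solutions daily over two days, with 0.2% DMSO as vehicle and baseline.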

[10] = read-out: Broad substrate specificity ATP-binding cassette transporter ABCG2 (Homo sapiens) (UniProt Q9UNQ0); assay: CLD_ABCG2_48hr: CellzDirect (CLD) Gene Expression Assay for ABC Transporter (ABCG2) at 48 hours (AID 2283704)
How it was run: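 ABCG2 transcript measured at 48 h by quantitative nuclease protection (chemiluminescent) and fitted for increase relative to 0.2% DMSO. Hepatocyte cultures from separate donors got fresh compound daily over two days; morphology annotated cytotoxicity.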

[11] = read-out: xenobiotic metabolism (CYP1A1), CYP1A1 (gene 1543); assay: CLD_CYP1A1_48hr: CellzDirect (CLD) Gene Expression Assay for xenobiotic metabolism (CYP1A1) at 48 hours (AID 2283705)
How it was run: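 CYP1A1 transcript measured by quantitative nuclease protection (chemiluminescent) 48 h after two daily treatments of human hepatocyte cultures, versus 0.2% DMSO. Morphology-based cytotoxicity flags accompany data; two donor preparations used.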

[12] = read-out: organic anion transporter (SLCO1B1), SLCO1B1 (gene 10599); assay: CLD_SLCO1B1_48hr: CellzDirect (CLD) Gene Expression Assay for organic anion transporter (SLCO1B1) at 48 hours (AID 2283707)
How it was run: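 SLCO1B1 transcript quantified by qNPA with chemiluminescent readout after 48 h of once-daily chemical exposure. Cultured human primary hepatocytes came from two donors, with 0.2% DMSO vehicle; positive-direction fitting against DMSO, cytotoxicity flagged by morphology.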

[13] = read-out: alkyl and aryl transferase (GSTA2), GSTA2 (gene 2939); assay: CLD_GSTA2_48hr: CellzDirect (CLD) Gene Expression Assay for alkyl and aryl transferase (GSTA2) at 48 hours (AID 2283708);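 note: active means mRNA induction above DMSO vehicle baseline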
How it was run: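 GSTA2 mRNA quantified by qNPA chemiluminescence in human primary hepatocyte lysates after 48 h of daily fresh chemical dosing. Increases fitted against 0.2% DMSO vehicle baseline; cytotoxicity from morphology annotated yes/no.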

[14] = read-out: glucuronosyltransferase (UGT1A1), UGT1A1 (gene 54658); assay: CLD_UGT1A1_48hr: CellzDirect (CLD) Gene Expression Assay for glucuronosyltransferase (UGT1A1) at 48 hours (AID 2283709);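 note: actives increase expression relative to DMSO so potency refers to induction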
How it was run: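 Quantitative nuclease protection assay (chemiluminescent) for UGT1A1 mRNA at 48 h in human hepatocyte cultures from two donors, redosed daily with fresh solutions. Induction fitted relative to 0.2% DMSO; phase-contrast morphology annotated cytotoxicity.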

[15] = read-out: sulfotransferase (SULT2A), SULT2A1 (gene 6822); assay: CLD_SULT2A_48hr: CellzDirect (CLD) Gene Expression Assay for sulfotransferase (SULT2A) at 48 hours (AID 2283710);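 note: hits raise SULT2A1 transcript above the 0.2% DMSO vehicle baseline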
How it was run: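 SULT2A1 transcript measured by qNPA chemiluminescence in human primary hepatocyte cultures after 48 h, with fresh dosing solutions on two consecutive days; gain-of-signal fitting against 0.2% DMSO vehicle; cytotoxicity annotated from phase-contrast morphology.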

[16] = CLD_ACTIN_48hr: CellzDirect (CLD) Gene Expression Assay for Baseline Control (Actin) at 48 hours (AID 2283702)
How it was run: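 Background-control actin mRNA read by qNPA chemiluminescence at 48 h. Human hepatocyte cultures from two donors received fresh multi-concentration chemical doses daily for two days; 0.2% DMSO served as vehicle baseline.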

[17] = read-out: Glyceraldehyde-3-phosphate dehydrogenase (Homo sapiens) (UniProt P04406); assay: CLD_GAPDH_48hr: CellzDirect (CLD) Gene Expression Assay for Baseline Control (Glyceraldehyde 3-phosphate dehydrogenase) at 48 hours (AID 2283706);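 note: active means higher GAPDH mRNA than DMSO vehicle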
How it was run: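 GAPDH baseline-control readout: qNPA chemiluminescent mRNA quantitation in human liver primary cells 48 h after daily dosing on two consecutive days, vehicle 0.2% DMSO; gain of signal fitted against DMSO, cytotoxicity flagged by phase-contrast morphology.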

Measured: AC50

Sequence of Cytochrome P450 3A4 (Homo sapiens) (P08684 whole entry, looked up): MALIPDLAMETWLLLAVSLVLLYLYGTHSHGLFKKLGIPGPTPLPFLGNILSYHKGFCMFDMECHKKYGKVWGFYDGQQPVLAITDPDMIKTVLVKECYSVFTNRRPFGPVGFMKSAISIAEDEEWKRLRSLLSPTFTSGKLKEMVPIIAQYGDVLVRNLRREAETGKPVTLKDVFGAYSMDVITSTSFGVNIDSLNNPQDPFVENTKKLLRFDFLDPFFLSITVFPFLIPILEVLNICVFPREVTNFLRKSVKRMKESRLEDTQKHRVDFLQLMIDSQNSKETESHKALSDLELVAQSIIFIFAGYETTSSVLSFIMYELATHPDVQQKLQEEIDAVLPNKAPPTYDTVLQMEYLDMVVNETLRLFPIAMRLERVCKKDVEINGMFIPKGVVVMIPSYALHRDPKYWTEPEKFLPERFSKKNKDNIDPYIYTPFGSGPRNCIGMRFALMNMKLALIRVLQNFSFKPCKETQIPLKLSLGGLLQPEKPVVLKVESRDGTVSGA
Sequence of Broad substrate specificity ATP-binding cassette transporter ABCG2 (Homo sapiens) (Q9UNQ0 whole entry, looked up): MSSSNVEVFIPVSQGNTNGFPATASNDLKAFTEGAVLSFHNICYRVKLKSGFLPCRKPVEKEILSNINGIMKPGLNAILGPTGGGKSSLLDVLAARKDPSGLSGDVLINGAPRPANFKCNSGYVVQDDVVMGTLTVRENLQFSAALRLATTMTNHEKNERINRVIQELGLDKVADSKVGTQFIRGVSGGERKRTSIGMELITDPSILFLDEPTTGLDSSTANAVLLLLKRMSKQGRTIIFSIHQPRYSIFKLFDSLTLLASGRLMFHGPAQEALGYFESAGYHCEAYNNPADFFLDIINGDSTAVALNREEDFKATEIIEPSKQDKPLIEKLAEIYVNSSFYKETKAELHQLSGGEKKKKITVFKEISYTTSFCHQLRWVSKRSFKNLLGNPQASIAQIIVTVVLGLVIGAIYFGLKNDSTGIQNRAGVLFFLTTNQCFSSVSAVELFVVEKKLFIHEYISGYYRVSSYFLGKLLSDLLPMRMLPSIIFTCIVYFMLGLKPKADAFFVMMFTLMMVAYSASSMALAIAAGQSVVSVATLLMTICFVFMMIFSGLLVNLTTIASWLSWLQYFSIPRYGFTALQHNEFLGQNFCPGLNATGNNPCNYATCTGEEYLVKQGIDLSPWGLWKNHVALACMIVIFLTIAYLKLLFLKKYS
Sequence of Glyceraldehyde-3-phosphate dehydrogenase (Homo sapiens) (P04406 whole entry, looked up): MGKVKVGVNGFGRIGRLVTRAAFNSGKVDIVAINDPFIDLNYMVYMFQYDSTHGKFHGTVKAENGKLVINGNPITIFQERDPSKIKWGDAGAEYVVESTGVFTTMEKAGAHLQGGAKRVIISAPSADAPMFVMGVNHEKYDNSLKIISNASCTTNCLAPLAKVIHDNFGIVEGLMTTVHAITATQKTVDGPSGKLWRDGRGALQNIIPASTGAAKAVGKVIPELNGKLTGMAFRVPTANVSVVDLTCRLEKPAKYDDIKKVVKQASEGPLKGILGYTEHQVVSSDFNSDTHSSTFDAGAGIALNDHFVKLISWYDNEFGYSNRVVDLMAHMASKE

Oc1ccc(C(c2ccc(O)cc2)(C(F)(F)F)C(F)(F)F)cc1
inactive: [1] | [2]

Clc1ccc(C(Cl)(Cl)Cl)cc1
active: [1] 94.7 µM | [2] 77.8 µM

CCCCCCOC(=O)c1ccccc1C(=O)OCCCCCC
inactive: [1] | [2]

CCC(C)(CC)c1cc(NC(=O)c2c(OC)cccc2OC)on1
active: [6] 0.126 µM | [7] 0.26 µM | [9] 4.25 µM | [11] 3.98 µM | [14] 0.498 µM | [15] 3.78 µM
not listed: [1] | [2] | [16] | [17]
inactive: all other assays above

ClC1=C(Cl)[C@]2(Cl)[C@@H]3[C@H]4C[C@H]([C@@H]5O[C@H]45)[C@@H]3[C@@]1(Cl)C2(Cl)Cl
active: [1] 60.9 µM | [2] 78.7 µM

C1CC2OC2CC1C1CO1 (stereo unspecified)
active: [1] 79.3 µM | [2] 47 µM

ClC1=C(Cl)[C@]2(Cl)[C@@H]3[C@@H]4C[C@@H]([C@H]5O[C@@H]45)[C@@H]3[C@@]1(Cl)C2(Cl)Cl
inactive: [1] | [2]

CC1=C2C[C@H]3[C@@H](CC=C4C[C@@H](O)CC[C@@]43C)[C@@H]2CC[C@]12O[C@@H]1C[C@H](C)CN[C@H]1[C@H]2C
inactive: [1] | [2]

CCNc1nc(NC(C)C)nc(SC)n1
active: [6] 5.88 µM | [7] 1.9 µM | [11] 9.24 µM | [13] 8.73 µM | [2] 34.3 µM
not listed: [8] | [12]
inactive: all other assays above

C=CC(=O)NCNC(=O)C=C
active: [1] 65.6 µM | [2] 81.3 µM

Clc1ccc(C(c2ccccc2Cl)C(Cl)(Cl)Cl)cc1 (stereo unspecified)
active: [1] 79.3 µM | [2] 54.5 µM
